Reference: PubChem BioAssay (NCI)
Several values for one entry are separate records, joined by “and”; a condition that tells them apart may be missing. Identical values can stand only once. Compounds without any hit were thinned out: in the full panel of roughly 83,000, 20% have a hit.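 The endpoint reported here, percent growth, reads 100 for growth as untreated, 0 for no net growth and -100 for all cells dead.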 A number with no mark means an inactive call. Activity calls are given as the source filed them. How the source made its calls: active means growth percent below 10; inactive means the rest.

Legend:
Experiment in all cases: NCI-60 one-dose screen, 48 h (100 = growth as untreated, 0 = no growth, -100 = all killed)
Settings in all cases: 10 µM unless noted
DU-145 prostate = system: DU-145 prostate
K-562 leukemia = system: K-562 leukemia
MALME-3M melanoma = system: MALME-3M melanoma
MDA-MB-231 breast = system: MDA-MB-231 breast
RXF 393 renal = system: RXF 393 renal
SF-268 CNS = system: SF-268 CNS
SF-295 CNS = system: SF-295 CNS
SF-539 CNS = system: SF-539 CNS
UACC-257 melanoma = system: UACC-257 melanoma
M14 melanoma = system: M14 melanoma

SMILES	growth (DU-145 prostate)	growth (K-562 leukemia)	growth (MALME-3M melanoma)	growth (MDA-MB-231 breast)	growth (RXF 393 renal)	growth (SF-268 CNS)	growth (SF-295 CNS)	growth (SF-539 CNS)	growth (UACC-257 melanoma)	growth (M14 melanoma)
O=C1C=CC(n2cc(F)c(=O)[nH]c2=O)O1 (stereo not given)	61%	52.1%	58.9%	98.8%	99%	85.8%	94.5%	8.79% (active)	90.4%	70.7%
O=C(c1ccc(Cl)cc1)C1C(c2ccccc2)C1[N+](=O)[O-] (stereo not given)	105%	92.7%	104%	91.2%	106%	98.1%	103%	103%	105%	102%
CCOC(=O)C(N)Cc1cc(I)c(O)c(I)c1 (stereo not given)	109% and 107%	105%	115%	104% and 97.5%	105% and 112%	99% and 100%	115% and 124%	115% and 102%	108%	105% and 104%
CCN(CC)C(=S)SCCO	107%	97%	99.7%	101%	106%	102%	106%	102%	96.3%	106%
CCOC(=O)CN1CCC(C(=O)OCC)CC1	118%	118%	111%	103%	127%	113%	119%	117%	110%	105%
COc1ccc([N+](=O)[O-])cc1OC	111% and 118%	102% and 103%	117% and 104%	111% and 108%	114% and 104%	100% and 108%	102% and 105%	93.9% and 98%	90.1% and 95%	98.9% and 113%
NNc1ncnc2cccc(Cl)c12	112%	99.4%	99%	105%	103%	107%	98.7%	97.2%	88.2%	104%
COC(=O)C(Cc1cn(C(C)=O)c2ccccc12)P(=O)(OC)OC (stereo not given)	109%	102%	96.1%	97.9%	116%	96.3%	97.1%	97.3%	110%	91.9%
CCOC(=O)c1ccc(N2C(=O)C(Cl)(c3ccccc3)C2c2ccco2)cc1 (stereo not given)	65.4%	31.1%	86.7%	80%	99.7%	77.8%	86.4%	96.2%	89.7%	98.7%
COc1ccc(-n2[nH]c3c(cnc4ccccc43)c2=O)cc1	95.8% and 101%	112% and 90.7%	63.7% and 105%	119%	110% and 98.3%	103% and 106%	86.9% and 92.7%	87.8% and 93.4%	109%	92.3% and 104%
O=C(c1ccncc1)c1c(Cc2ccccc2)ccc2ccccc12	99.2%	101%	32.3%	70.2%	84%	117%	83.6%	95.3%	-14.4% (active)	108%
CC1NC(C)c2ccc3ccccc3c2O1 (stereo not given)	104%	104%	119%	110%	120%	101%	116%	102%	99.4%	92.5%
COc1ccc(CCl)c(C)c1OC	104%	6.6% (active)	84.9%	98.5%	112%	97.1%	95.3%	99.4%	96%	110%
CCOC(=O)c1csc(N)n1	105% and 104%	101% and 102%	112% and 108%	107% and 98.7%	100%	108% and 96.7%	99.8% and 92.5%	94.8% and 101%	87.3%	118% and 98.3%
COc1cc(NCCCCCNC(C)C)c2ncccc2c1	111%	91.1% and 104%	99.6% and 125%	89% and 93.1%	90.9% and 92.6%	93.5%	104% and 102%	91.9% and 78.1%	113% and 80.2%	96.9% and 90.2%
CCCCCc1cc[n+](CC(=O)c2ccccc2)cc1	105% and 110%	113% and 104%	100% and 108%	104% and 106%	98.6% and 110%	103% and 107%	94.1%	96.3% and 102%	99% and 106%	100%
CC(=O)Oc1cc(C)c(OC(C)=O)c(C)c1C	105%	90.9%	91.4%	91.4%	125%	107%	107%	101%	105%	112%
O=C1C(=O)c2ccccc2C(O)=C1CC=C(Cl)Cl	68% and 63.4%	31% and 33%	68.5% and 69.2%	72.8% and 71.8%	51.8% and 71.7%	45.2% and 53.9%	38.5% and 14.4%	44.7% and 55.6%	43.2% and 74.3%	57.3% and 69%
C=CCN1C(=O)c2ccccc2C1=O	107%	106%	120%	106%	104%	106%	109%	95.3%	102%	99.9%
Cc1ccc(N)cc1S(=O)(=O)O	111% and 119%	98.3% and 85.5%	122% and 113%	109%	124% and 108%	101% and 102%	111% and 112%	104% and 120%	117% and 92.7%	105% and 101%
